# PTK2B oligo ant – antagonists of human Pyk2 oligomerization; Q14289; Q293 cells, Pyk2 FERM NanoBiT luminescence; hits give low values; z-score (the deposit names both 25 µM and 10 µM); 99,000 compounds, 0.83% hits; AID 1347419;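 active = Z-score of -3 or lower, scaled per plate to the spread of control and sample wells; inactive = z-score above -3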;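 note: negative z-score means lost luminescence so less FERM oligomerization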
# Cav32 inh – blocks human Cav3.2 T-type calcium channel. 100,000 compounds, 4% hits. Cav3.2-expressing cells, Fluo-4 calcium fluorescence FDSS; hits give low values. B-score at 10 µM. O95180;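 active = single-dose well whose peak fluorescence ratio is a statistical outlier from its plate by either plate-standardised score or position-corrected B-score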
# CYP2C19 inhib – blocks human cytochrome P450 2C19; P33261; CYP2C19 Supersomes, luciferin-H EGE luminescence, 30 min; inhibition, % at 5 µM; 96,000 compounds, 21% hits; AID 778;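 active = CYP2C19 inhibition above a set limit at 5 µM in the primary screen, cut at about 50% in these data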;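 note: plate controls were negative control wells for no effect and 2.5 mM tranylcypromine positive control for full effect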
# CYP2C19 activ – cytochrome P450 2C19 (human) activation. recombinant CYP2C19, luciferin-H EGE luminescence; hits give high values; 0 = fully inhibited enzyme, 1 = untreated enzyme. activation factor at 5 µM. P33261. 96,000 tested, under 10 active;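 active = activation factor of at least 2 at 5 µM in the primary screen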;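 note: 0 = wells with 2.5 mM tranylcypromine and 1 = vehicle-only wells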
# CYP2C9 inh – human CYP2C9 inhibition; P11712; CYP2C9 Supersomes, luciferin-H conversion, luminescence; inhibition, % at 5 µM; 96,000 compounds, 20% hits;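 active = blocking of liver enzyme CYP2C9 beyond about 50% at 5 µM, limit read from the data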
# Target sequence (P11712 whole entry, looked up): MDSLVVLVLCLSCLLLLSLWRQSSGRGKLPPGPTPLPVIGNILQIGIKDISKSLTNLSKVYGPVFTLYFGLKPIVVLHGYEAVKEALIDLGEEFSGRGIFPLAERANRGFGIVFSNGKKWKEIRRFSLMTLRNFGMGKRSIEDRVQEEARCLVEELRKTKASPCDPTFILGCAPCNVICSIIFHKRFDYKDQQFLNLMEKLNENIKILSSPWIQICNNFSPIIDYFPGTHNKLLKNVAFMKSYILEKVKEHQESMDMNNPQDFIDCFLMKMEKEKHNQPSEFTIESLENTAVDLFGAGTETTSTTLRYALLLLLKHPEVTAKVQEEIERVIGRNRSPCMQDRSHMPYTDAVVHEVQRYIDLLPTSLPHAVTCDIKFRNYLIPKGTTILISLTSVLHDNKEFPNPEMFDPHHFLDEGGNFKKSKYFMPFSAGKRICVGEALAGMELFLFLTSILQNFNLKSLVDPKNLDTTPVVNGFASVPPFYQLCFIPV
# CYP2C9 activ – activators of human CYP2C9 | P11712 | recombinant CYP2C9, luciferin-H conversion, luminescence; hits give high values; factor 1 = untreated enzyme, 0 = blocked | activation factor at 5 µM | 96,000 compounds, 1.4% hits | AID 1024;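 active = activation factor of 2 or more for CYP2C9 at a 5 µM dose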;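 note: 0 = sulfaphenazole-blocked wells and 1 = vehicle-only wells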
# The depositor's hits bear a star; . = no result shown. Most compounds without a hit are left out; they make up all but 27% or so of the library.
SMILES,PTK2B oligo ant,Cav32 inh,CYP2C19 inhib,CYP2C19 activ,CYP2C9 inh,CYP2C9 activ
NC(N)=NCCC[C@H](NC(=O)OCc1ccccc1)C(=O)O,.,0.089,.,.,.,.
Cc1ccc(C2(CC(=O)N3CCCC3)CCOC(C(C)C)C2)cc1 (stereo not drawn),0.37,0.038,21,0.8,4,1
O=S(=O)(Nc1nnc(-c2ccccc2)s1)c1ccc(Cl)cc1,-1.6,.,83*,0.2,99*,0
CCOc1ccc(OCC)c(NC(=O)CN2CCC(NC(=O)c3cccc(F)c3)CC2)c1,0,-0.4,74*,0.3,68*,0.3
CC(CCc1ccco1)NC(=O)Cn1nc(Cc2ccncc2)c2ccccc2c1=O (stereo not drawn),.,-0.081,84*,0.2,86*,0.1
Cc1nc(-c2coc3cc(OCC(=O)O)ccc3c2=O)cs1,1.7,0.45,47,0.5,-5,1.1
CCCOc1nc2c(c(=O)n(C)c(=O)n2C)n1Cc1cccc2ccccc12,-1.5,-2.7,24,0.8,47,0.5
COc1ccc(-c2nc(-c3ccc(NC(=O)c4ccc(Br)o4)cc3)no2)cc1OC,0.49,-0.52,29,0.7,37,0.6
Cc1cccc(-c2ccc(C=Nc3c(C)n(C)n(-c4ccccc4)c3=O)o2)c1,1.3,-0.00043,16,0.8,19,0.8
Nn1c(=O)[nH]c2ccccc2c1=O,.,-0.1,.,.,.,.
Cc1ccc(N2CCN(CC3CC=CCC3)CC2)cc1 (stereo not drawn),0.68,1.4,60*,0.4,5,0.9
O=C(N1CCOCC1)N1CCN(Cc2ccccc2)CC1,0.91,0.22,82*,0.2,-10,1.1
CCCNC(=S)N(Cc1ccccc1)Cc1nc2ccccc2c(=O)[nH]1,-0.71,.,.,.,.,.
COc1ccc2c(c1OC)C(=O)N1c3ccccc3C(=O)N(c3ccccc3)C21 (stereo not drawn),-0.25,-1.7,16,0.8,59*,0.4
COc1ccc(CONS(=O)(=O)c2ccc(NC(C)=O)cc2)cc1Cl,-1.2,1,53*,0.5,-4,1
CC(=O)c1cc(F)c(N2CCCCCC2)cc1C,0.5,0.13,.,.,.,.
Cn1nnnc1SCC(=O)Nc1ccccc1-c1ccccc1,-0.73,-0.12,37,0.6,29,0.7
CCn1nnc(-c2ccccc2NC(=O)c2cc(OC)c(OC)c(OC)c2)n1,-1,1.3,36,0.6,93*,0.1
O=c1c2ccccc2nc(-c2ccc(Cl)cc2)n1C1CCS(=O)(=O)C1 (stereo not drawn),2.9,-4.2*,.,.,.,.
CCNc1nnc(-c2ccc(C)cc2)o1,0.94,0.44,61*,0.4,19,0.8
Cc1cc(Cl)c(S(=O)(=O)N2CCN(c3cccc(C)c3C)CC2)cc1OCC(N)=O,-2.8,-1.2,32,0.7,39,0.6
COc1ccc(NC(=O)CSc2nc(N)c3cc4c(nc3n2)CCCC4)c(OC)c1,1.6,0.15,22,0.8,81*,0.2
Cc1ccc(NCc2nnc(SCC(=O)Nc3ncc(C)s3)n2CC2CCCO2)c(C)c1 (stereo not drawn),0.65,-4.5*,27,0.7,25,0.7
CCC(=O)Nc1ccc(S(=O)(=O)N2CCOCC2)cc1,0.66,0.062,7,0.9,11,0.9
c1ccc(CN(Cc2ccco2)C(c2ccncc2)c2nnnn2C2CCCC2)cc1 (stereo not drawn),-0.22,-2.9,98*,0,98*,0
Cc1nn(-c2ccccc2)c2sc(C(=O)N(CC(=O)NC(C)(C)C)Cc3ccco3)cc12,-1.1,-1.3,25,0.8,56*,0.4
Cc1[nH]c2ccccc2c1C(=O)COC(=O)C1CC(=O)N(Cc2ccccc2)C1 (stereo not drawn),-0.27,-1.1,78*,0.2,67*,0.3
COc1cccc(CNS(=O)(=O)c2cn(C)cn2)c1,0.25,.,18,0.8,5,0.9
O=S(=O)(CCc1nc2ccccc2o1)c1ccc(Cl)c(Cl)c1,0.81,-0.011,23,0.8,-6,1.1
CCCn1c(CNS(=O)(=O)c2ccc(C)cc2)nc2ccccc21,.,-0.72,36,0.6,-23,1.2

# Screening data as filed in PubChem.
